In PubChem BioAssay (EPA / NIEHS):
Activity calls are given as the source filed them. How the source made its calls: active means hit-call score of the fitted dose curve at least 0.9, where 1 is the maximum; inactive means score below 0.9.

Legend:
Details in all cases: mRNA level, 48 h; actives raise or lower the signal
[1] = read-out: Pro-epidermal growth factor (Homo sapiens) (UniProt P01133); assay: LTEA_HepaRG_EGF: Life Technologies and Expression Analysis (LTEA) Assay for Epidermal growth factor (EGF) using HepaRG (AID 2283489)
In short: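 HepaRG cells (~100,000/well, 48 h pre-culture) exposed in duplicate for 48 h in serum-free induction medium to 8 half-log concentrations up to 100 uM in 0.5% DMSO. EGF mRNA by qRT-PCR, normalized to ACTB/GAPDH/POLR2A; bidirectional fit versus DMSO.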

[2] = read-out: Ezrin (EZR), EZR (gene 7430); assay: LTEA_HepaRG_EZR: Life Technologies and Expression Analysis (LTEA) Assay for Ezrin (EZR) using HepaRG (AID 2283491)
In short: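 EZR transcript levels came from Fluidigm qRT-PCR and were normalized to three housekeeping genes after 48 h chemical exposure of HepaRG cells. Dosing used an 8-point half-log series with a 100 uM top concentration in 0.5% DMSO, tested in duplicate; both directions were fitted versus vehicle.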

[3] = read-out: Cytochrome P450 3A7 (Homo sapiens) (UniProt P24462); assay: LTEA_HepaRG_CYP3A7: Life Technologies and Expression Analysis (LTEA) Assay for CYP3A7 using HepaRG (AID 2283492)
In short: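 Differentiated HepaRG cells in serum-free induction medium exposed 48 h in duplicate to 8-point half-log series from 100 uM top in 0.5% DMSO. CYP3A7 mRNA by qRT-PCR, normalized to ACTB/GAPDH/POLR2A, bidirectional fit versus DMSO.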

CYP3A5 (gene 1577) = assay: LTEA_HepaRG_CYP3A5: Life Technologies and Expression Analysis (LTEA) Assay for CYP3A5 using HepaRG (AID 2283493)
In short: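 Human HepaRG hepatic cells receive 48 h chemical treatment at eight concentrations (half-log steps from 100 uM) in 0.5% DMSO. Expression of CYP3A5 is quantified by Fluidigm qRT-PCR and normalized to three reference genes.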

[4] = read-out: Fatty Acid-Binding Protein 1 (FABP1), FABP1 (gene 2168); assay: LTEA_HepaRG_FABP1: Life Technologies and Expression Analysis (LTEA) Assay for Fatty Acid-Binding Protein 1 (FABP1) using HepaRG (AID 2283494)
In short: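 qRT-PCR readout of FABP1 transcript (normalized to three housekeeping genes) after 48 h chemical exposure of HepaRG cells; eight concentrations, half-log steps, max 100 uM, 0.5% DMSO vehicle; gain or loss fitted relative to DMSO baseline.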

[5] = read-out: Cytochrome P450 4A22 (Homo sapiens) (UniProt Q5TCH4); assay: LTEA_HepaRG_CYP4A22: Life Technologies and Expression Analysis (LTEA) Assay for Cytochrome P450 4A22 (CYP4A22) using HepaRG (AID 2283495)
In short: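 Differentiated HepaRG cells in serum-free induction medium exposed 48 h in duplicate to eight half-log concentrations up to 100 uM in 0.5% DMSO. CYP4A22 mRNA quantified by TaqMan qRT-PCR, normalized to ACTB, GAPDH and POLR2A; bidirectional fit versus DMSO.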

[6] = read-out: Cytochrome P450 7A1 (Homo sapiens) (UniProt P22680); assay: LTEA_HepaRG_CYP7A1: Life Technologies and Expression Analysis (LTEA) Assay for Cytochrome P450 7A1 (CYP7A1) using HepaRG (AID 2283496)
In short: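 HepaRG, 48 h exposure, 8-pt half-log series from 100 uM, 0.5% DMSO vehicle, duplicates. Readout: TaqMan qRT-PCR mRNA vs three housekeeping genes; bidirectional curve fit against DMSO baseline.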

[7] = read-out: Glutathione S-Transferase (GSTA2), GSTA2 (gene 2939); assay: LTEA_HepaRG_GSTA2: Life Technologies and Expression Analysis (LTEA) Assay for Glutathione S-Transferase (GSTA2) using HepaRG (AID 2283497)
In short: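 qRT-PCR readout of GSTA2 transcript, normalized to three housekeeping genes, fitted bidirectionally against 0.5% DMSO baseline. Differentiated HepaRG cells received compound for 48 h at 8 concentrations (top 100 uM, half-log steps).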

[8] = read-out: Glutamate-cysteine ligase catalytic (GCLC), GCLC (gene 2729); assay: LTEA_HepaRG_GCLC: Life Technologies and Expression Analysis (LTEA) Assay for Glutamate-cysteine ligase catalytic (GCLC) using HepaRG (AID 2283498)
In short: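 HepaRG, 48 h exposure, 8-pt half-log series from 100 uM, 0.5% DMSO vehicle; TaqMan qRT-PCR for GCLC mRNA, housekeeping-normalized; bidirectional curve fit vs DMSO baseline.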

[9] = read-out: Glutamate-cysteine ligase regulatory (GCLM), GCLM (gene 2730); assay: LTEA_HepaRG_GCLM: Life Technologies and Expression Analysis (LTEA) Assay for Glutamate-cysteine ligase regulatory (GCLM) using HepaRG (AID 2283500)
In short: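 Endpoint is GCLM transcript level by qRT-PCR, normalized to three housekeeping genes, after 48 h chemical exposure of human HepaRG cells (0.5% DMSO vehicle, top 100 uM, half-log dilutions). Fitting was bidirectional relative to DMSO.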

[10] = read-out: Glutathione S-transferase M3 (GSTM3), GSTM3 (gene 2947); assay: LTEA_HepaRG_GSTM3: Life Technologies and Expression Analysis (LTEA) Assay for Glutathione S-transferase M3 (GSTM3) using HepaRG (AID 2283501)
In short: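 Differentiated human HepaRG cells were exposed in duplicate for 48 h in serum-free induction medium, 8 points from 100 uM top in half-log steps, 0.5% DMSO. GSTM3 mRNA was measured by TaqMan qRT-PCR, normalized to ACTB, GAPDH and POLR2A; bidirectional fit versus DMSO.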

[11] = read-out: Hypoxia-inducible factor 1-alpha (Homo sapiens) (UniProt Q16665); assay: LTEA_HepaRG_HIF1A: Life Technologies and Expression Analysis (LTEA) Assay for Hypoxia-inducible factor 1 (HIF1A) Trancription factor using HepaRG (AID 2283503)
In short: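 HIF1A transcript level read by qRT-PCR (ACTB, GAPDH, POLR2A normalization) after 48 h chemical exposure of HepaRG cultures. Eight half-log concentrations, top 100 uM, 0.5% DMSO vehicle, duplicates; bidirectional curve fit against DMSO baseline.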

[12] = read-out: 3-Hydroxy-3-Methylglutaryl-CoA Synthase 2 (HMGCS2), HMGCS2 (gene 3158); assay: LTEA_HepaRG_HMGCS2: Life Technologies and Expression Analysis (LTEA) Assay for 3-Hydroxy-3-Methylglutaryl-CoA Synthase 2 (HMGCS2) using HepaRG (AID 2283504)
In short: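 Human HepaRG cells in serum-free induction medium were exposed in duplicate for 48 h to 8-point half-log series from 100 uM top in 0.5% DMSO. HMGCS2 mRNA measured by TaqMan qRT-PCR, normalised to ACTB, GAPDH, POLR2A; bidirectional fit versus DMSO.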

[13] = read-out: Insulin Like Growth Factor 1 (IGF1), IGF1 (gene 3479); assay: LTEA_HepaRG_IGF1: Life Technologies and Expression Analysis (LTEA) Assay for Insulin Like Growth Factor 1 (IGF1) using HepaRG (AID 2283506)
In short: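 Cells are thawed, plated and cultured 48 h, then exposed in duplicate to chemical (highest 100 uM, half-log steps, 0.5% DMSO) for another 48 h. Total RNA is analysed by Fluidigm qRT-PCR for IGF1 expression relative to vehicle.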

[14] = read-out: Insulin-like growth factor-binding protein 1 (IGFBP1), IGFBP1 (gene 3484); assay: LTEA_HepaRG_IGFBP1: Life Technologies and Expression Analysis (LTEA) Assay for Insulin-like growth factor-binding protein 1 (IGFBP1) using HepaRG (AID 2283508)
In short: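 HepaRG cells, plated 48 h then switched to serum-free induction medium, exposed in duplicate for 48 h to 8-point half-log series from 100 uM in 0.5% DMSO. mRNA measured by qRT-PCR, normalized to ACTB/GAPDH/POLR2A; bidirectional fit versus DMSO.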

[15] = read-out: growth arrest and DNA damage 45 (GADD45G), GADD45G (gene 10912); assay: LTEA_HepaRG_GADD45G: Life Technologies and Expression Analysis (LTEA) Assay for growth arrest and DNA damage 45 (GADD45G) using HepaRG (AID 2283499)
In short: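 Differentiated human HepaRG cells, 48 h post-plating, exposed 48 h in serum-free induction medium to 8 half-log concentrations (top 100 uM, 0.5% DMSO) in duplicate. GADD45G mRNA measured by Fluidigm TaqMan qRT-PCR, normalized to ACTB, GAPDH, POLR2A; bidirectional fit versus DMSO.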

HGF (gene 3082) = assay: LTEA_HepaRG_HGF: Life Technologies and Expression Analysis (LTEA) Assay for Hepatocyte Growth Facto (HGF) using HepaRG (AID 2283505)
In short: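 Differentiated HepaRG cells in serum-free induction medium exposed 48 h in duplicate, 8 half-log concentrations from 100 uM in 0.5% DMSO. HGF mRNA by qRT-PCR, normalised to ACTB, GAPDH, POLR2A; bidirectional fitting.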

[16] = read-out: Early growth response protein 1 (EGR1) transcription factor, EGR1 (gene 1958); assay: LTEA_HepaRG_EGR1: Life Technologies and Expression Analysis (LTEA) Assay for Early growth response protein 1 (EGR1) transcription factor using HepaRG (AID 2283490)
In short: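 HepaRG, 48 h exposure, 8-pt half-log series from 100 uM, 0.5% DMSO vehicle; EGR1 transcript by TaqMan qRT-PCR (Fluidigm array), housekeeping-normalized; bidirectional fit relative to DMSO baseline.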

[17] = read-out: Intercellular Adhesion Molecule 1 (ICAM1), ICAM1 (gene 3383); assay: LTEA_HepaRG_ICAM1: Life Technologies and Expression Analysis (LTEA) Assay for Intercellular Adhesion Molecule 1 (ICAM1) using HepaRG (AID 2283507)
In short: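 Differentiated human HepaRG cells in serum-free induction medium exposed 48 h in duplicate to 8 half-log concentrations (top 100 uM, 0.5% DMSO). ICAM1 mRNA quantified by TaqMan qRT-PCR, normalized to ACTB, GAPDH and POLR2A; bidirectional fitting versus DMSO.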

Measured: outcome

Cytochrome P450 3A7 (Homo sapiens), sequence (P24462 whole entry, looked up): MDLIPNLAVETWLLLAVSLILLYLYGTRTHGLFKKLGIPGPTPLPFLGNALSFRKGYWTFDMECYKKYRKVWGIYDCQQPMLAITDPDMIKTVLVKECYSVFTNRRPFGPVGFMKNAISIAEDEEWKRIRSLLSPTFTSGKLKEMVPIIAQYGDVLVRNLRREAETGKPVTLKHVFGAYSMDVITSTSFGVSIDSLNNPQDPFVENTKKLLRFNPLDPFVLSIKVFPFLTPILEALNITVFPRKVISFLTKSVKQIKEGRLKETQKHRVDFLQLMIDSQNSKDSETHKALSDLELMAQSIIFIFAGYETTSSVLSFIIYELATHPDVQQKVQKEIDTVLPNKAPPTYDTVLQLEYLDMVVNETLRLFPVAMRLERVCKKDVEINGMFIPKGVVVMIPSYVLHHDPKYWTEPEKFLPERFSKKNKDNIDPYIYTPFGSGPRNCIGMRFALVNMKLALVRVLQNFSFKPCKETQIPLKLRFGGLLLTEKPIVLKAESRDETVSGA
Hypoxia-inducible factor 1-alpha (Homo sapiens), sequence (Q16665 whole entry, looked up): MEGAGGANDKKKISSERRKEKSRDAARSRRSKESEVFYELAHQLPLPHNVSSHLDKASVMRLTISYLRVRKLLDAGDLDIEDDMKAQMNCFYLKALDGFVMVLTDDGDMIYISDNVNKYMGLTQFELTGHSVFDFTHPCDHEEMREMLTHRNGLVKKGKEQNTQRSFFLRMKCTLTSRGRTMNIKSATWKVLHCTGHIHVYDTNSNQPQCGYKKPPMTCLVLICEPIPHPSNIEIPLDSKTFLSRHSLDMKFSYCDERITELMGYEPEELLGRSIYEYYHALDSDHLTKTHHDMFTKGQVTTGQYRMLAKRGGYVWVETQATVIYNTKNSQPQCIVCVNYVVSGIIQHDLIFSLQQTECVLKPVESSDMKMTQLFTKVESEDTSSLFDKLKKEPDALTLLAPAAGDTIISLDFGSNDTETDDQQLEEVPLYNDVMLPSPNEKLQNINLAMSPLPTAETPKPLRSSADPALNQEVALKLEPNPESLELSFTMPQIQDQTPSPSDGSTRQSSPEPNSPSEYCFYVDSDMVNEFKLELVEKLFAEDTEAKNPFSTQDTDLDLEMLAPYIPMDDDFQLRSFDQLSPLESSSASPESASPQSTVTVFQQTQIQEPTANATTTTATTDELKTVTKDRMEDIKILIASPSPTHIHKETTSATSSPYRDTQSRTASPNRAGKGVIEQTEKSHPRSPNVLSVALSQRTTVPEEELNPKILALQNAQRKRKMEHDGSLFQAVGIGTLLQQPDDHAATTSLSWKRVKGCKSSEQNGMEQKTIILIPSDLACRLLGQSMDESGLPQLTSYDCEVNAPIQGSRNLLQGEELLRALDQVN

CCCCCCCCCCCC(=O)OC
not listed: [15] | HGF (gene 3082) | [16] | [17]
inactive: all other assays above

FC(F)(F)C(F)(F)C(F)(F)C(F)(F)C(F)(F)C(F)(F)CCI
not listed: HGF (gene 3082) | [16] | [17]
inactive: all other assays above

CCCCCCCC=O
not listed: [15] | [16] | [17]
inactive: all other assays above

CC(CO)OC(C)CO (centres undefined) (tested in a mixture with another compound)
not listed: [1] | HGF (gene 3082)
inactive: all other assays above
